Compounds without any hit were thinned out: in the full panel of roughly 83,000, 20% have a hit.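 For each line, cells grew in 96-well plates with the test compound present at a single concentration for 48 hours.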 A number with no mark means an inactive call. Activity calls are given as the source filed them. The calls were made as follows: active = growth percent below 10; inactive = the rest.
How the values were obtained:
Assay in all cases: NCI-60 one-dose screen, 48 h (100 = growth as untreated, 0 = no growth, -100 = all killed)
Conditions in all cases: 10 µM unless noted
SR leukemia = tested on: SR leukemia
RPMI-8226 leukemia = tested on: RPMI-8226 leukemia
OVCAR-8 ovarian = tested on: OVCAR-8 ovarian
OVCAR-5 ovarian = tested on: OVCAR-5 ovarian
OVCAR-4 ovarian = tested on: OVCAR-4 ovarian
SK-OV-3 ovarian = tested on: SK-OV-3 ovarian
IGROV1 ovarian = tested on: IGROV1 ovarian
OVCAR-3 ovarian = tested on: OVCAR-3 ovarian
HS 578T breast = tested on: HS 578T breast
NCI/ADR-RES ovarian = tested on: NCI/ADR-RES ovarian
T-47D breast = tested on: T-47D breast
BT-549 breast = tested on: BT-549 breast
MDA-MB-435 melanoma = tested on: MDA-MB-435 melanoma
SW-620 colon = tested on: SW-620 colon
MCF7 breast = tested on: MCF7 breast
HCT-116 colon = tested on: HCT-116 colon
HCC-2998 colon = tested on: HCC-2998 colon
KM12 colon = tested on: KM12 colon

| SMILES | growth (SR leukemia) | growth (RPMI-8226 leukemia) | growth (OVCAR-8 ovarian) | growth (OVCAR-5 ovarian) | growth (OVCAR-4 ovarian) | growth (SK-OV-3 ovarian) | growth (IGROV1 ovarian) | growth (OVCAR-3 ovarian) | growth (HS 578T breast) | growth (NCI/ADR-RES ovarian) | growth (T-47D breast) | growth (BT-549 breast) | growth (MDA-MB-435 melanoma) | growth (SW-620 colon) | growth (MCF7 breast) | growth (HCT-116 colon) | growth (HCC-2998 colon) | growth (KM12 colon) |
| --- | --- | --- | --- | --- | --- | --- | --- | --- | --- | --- | --- | --- | --- | --- | --- | --- | --- | --- |
| COc1cc2nc(-c3ccc(Cl)cc3)cc(OCCCN3CCOCC3)c2cc1OC | 12.9% | 20.4% | 42.7% | 42.8% | 70.4% | 68.4% | 35.6% | 77.8% | 76.4% | 44.6% | 28.2% | 44.9% | 10.2% | 65% | 50.2% | 21.1% | 66.8% | 29.7% |
| CNCCOc1nc2c3cnccc3cc(-c3cc(OC)c(OC)c(OC)c3)c2c2ccncc12 | -18.2% (active) | -32% (active) | -37.3% (active) | -9.07% (active) | -2.03% (active) | -33.9% (active) | -16.3% (active) | 1.62% (active) | -25.7% (active) | -27.9% (active) | -12.4% (active) | -45.5% (active) | -90.1% (active) | 3.63% (active) | -0.459% (active) | -89.9% (active) | -77% (active) | 5.03% (active) |
| O=C(c1ccccc1)N1N=C(c2ccc(-n3ccc(C(F)(F)F)n3)c(F)c2)CC1c1ccc[nH]1 (stereo not drawn) | 104% | 101% | 104% | 104% | 116% | 141% | 108% | 116% | 107% | 100% | 90.6% | 110% | 102% | 108% | 96.4% | 105% | 112% | 104% |
| CN[C@@H](C)C(=O)N[C@H]1CCS[C@H]2CC(C)(C)[C@@H](C(=O)N[C@H]3c4ccccc4C[C@H]3OCC#CC#CCO[C@@H]3Cc4ccccc4[C@@H]3NC(=O)[C@H]3N4C(=O)[C@@H](NC(=O)[C@H](C)NC)CCS[C@H]4CC3(C)C)N2C1=O | 36.1% | 71.2% | 77.3% | 109% | -33.1% (active) | -71.6% (active) | 116% | 86.2% | 82.2% | 109% | 86.1% | -15.4% (active) | 54.8% | 105% | 64.7% | 99% | 90.2% | 110% |
| COC(=O)/C=C1\S/C(=N\NC(=O)c2cc3ccc2/C=C\c2ccc(cc2)/C=C\3)N(c2ccccc2)C1=O | -15.6% (active) | -20.9% (active) | 40.7% | 48.2% | 29.4% | 135% | 5.97% (active) | -6.25% (active) | 77.9% | 31.4% | -38.2% (active) | 35.5% | 89.6% | 7.39% (active) | 23.2% | 4.05% (active) | 3.64% (active) | 8.49% (active) |
| Cc1ccc(NC(C(=O)c2ccccc2)c2ccccc2)cc1 (stereo not drawn) | 69% | 25.6% | 45.9% | 78.4% | 49.5% | 95.5% | 57.6% | 29.4% | 32.7% | 92.8% | 25.9% | 42.2% | 30.6% | 67.1% | 38.5% | 35.6% | 55.1% | 23.7% |
| COc1ccc(/C=C/c2nc(Nc3ccc(S(=O)(=O)Nc4nc(C)cc(C)n4)cc3)c3ccccc3n2)cc1 | 49.5% | 62.3% | 66.1% | 74.9% | 77.2% | 90.9% | 90.8% | 79.6% | 83.1% | 73.1% | 49.1% | 87.9% | 60.6% | 61.1% | 42.2% | 66.4% | 74.9% | 47.5% |
| COc1ccc(-c2nc3sccn3c2/C=C/C(=O)c2ccc3c(c2)OCO3)cc1 | 41.4% | 10.5% | 80.9% | 108% | 46.1% | 170% | 85.1% | 84.8% | 96.9% | 75.7% | 83.9% | 81.8% | 57.6% | 56% | -7.62% (active) | 58.4% | 95.5% | 54.2% |
| O=C1OC(Cc2ccccc2)C1c1ccccc1 (stereo not drawn) | 104% | 109% | 100% | 98.9% | 109% | 121% | 101% | 110% | 107% | 105% | 93.7% | 95.1% | 102% | 107% | 98.1% | 90.8% | 99.5% | 101% |
| O=c1c2c(c(=O)n1O)c1c3ccc[nH]c3nc1c1nc3[nH]cccc3c12 | 32.2% | 93.9% | 67.1% | 103% | 78.7% | 89.2% | 63% | 98.3% | 83.3% | 89.6% | 60.7% | 80.9% | 96.3% | 62.4% | 73.5% | 72.7% | 84.9% | 97.1% |
| COc1cc(C=O)ccc1OC1OC(COC(C)=O)C(OC(C)=O)C(OC(C)=O)C1OC(C)=O (stereo not drawn) | 60.7% | 92.1% | 102% | 103% | 103% | 103% | 113% | 104% | 104% | 103% | 92.4% | 102% | 107% | 99.7% | 97.3% | 100% | 108% | 103% |
| Cc1nn(-c2ccccc2)c(Oc2c(Cl)cccc2Cl)c1/C=N/N=c1\sc2ccccc2n1C | 16.6% | 36.6% | 45.8% | 58.5% | 81.8% | 70.6% | 53.6% | 49.9% | 73.2% | 56.1% | 47.2% | 63.6% | 64.6% | 34.7% | 45.5% | 30.1% | 71.4% | 44.3% |
| O=C(/C=C(O)/C=C/c1ccc(SC(F)(F)F)cc1)/C=C/c1ccc(SC(F)(F)F)cc1 | 40.8% | 38.9% | 96% | 118% | 97.3% | 119% | 80.6% | 88% | 98.2% | 104% | 78% | 82.5% | 79.2% | 89.1% | 52.1% | 17.7% | 101% | 81.9% |
| COc1ccccc1/C(C)=N/NC(=O)CSc1nc2ccccc2c(=O)n1Cc1ccc(S(N)(=O)=O)cc1 | 96.1% | 99.5% | 98.7% | 97.9% | 94.9% | 115% | 102% | 108% | 85.4% | 99.5% | 97.6% | 99.3% | 103% | 100% | 89.2% | 95.9% | 95.9% | 102% |
| COc1ccc2[nH]c(=O)c(CN3CCN(c4nccc(-c5ccc(Cl)cc5)n4)CC3)cc2c1 | 70.3% | 73.6% | 66% | 98.5% | 71.4% | 94.9% | 106% | 100% | 72.9% | 82.4% | 73.6% | 91.2% | 97.9% | 89.5% | 83.5% | 86.4% | 105% | 90.6% |
| COc1ccc(/C=C2\Oc3cc(OCCCN4CCCCC4)ccc3C2=O)cc1OC | -18.7% (active) | 90.6% | 94.4% | 95.2% | 89.4% | 113% | 93.9% | 93% | 92% | 97.1% | 97.8% | 83.9% | 100% | 85% | 85.9% | 76% | 108% | 93.6% |

Reference: PubChem BioAssay (NCI)
